Values joined by “and” are separate entries in the source; they are usually repeats but may differ in a detail not shown here. Equal values may be shown once. Records with an inconclusive call do not appear. Where a call stands in place of a potency, no number is given. Active and inactive are the calls of the source. The call rests on the fitted dose curve; in most records, active means well fitted activation curve with a large enough effect in the repeat runs; inconclusive means weak or mixed curves; inactive means no such curve, though single readings can be large or run the other way.
Each compound was assayed against Aryl hydrocarbon receptor (Homo sapiens) (UniProt P35869) (assay: qHTS assay to identify small molecule that activate the aryl hydrocarbon receptor (AhR) signaling pathway (AID 743085; further: nearly all actives have a fitted effect of over 15% in size;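 on activation: HG2L7.5c1 human HepG2 liver cells with stably integrated DRE-driven firefly reporter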)). Settings: HepG2 AhR-luc (HG2L7.5c1), luciferase, 24 h; series mostly up to 70.3 µM.
Summary of the method: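 Compounds were tested in HepG2 hepatocellular carcinoma cells harbouring a stably integrated luciferase gene under control of 20 DREs. Increased reporter signal after 24 h treatment at 37C was taken as AhR activation.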
Potency means the concentration at half of the fitted maximal effect.

Aryl hydrocarbon receptor (Homo sapiens), sequence (P35869 whole entry, looked up): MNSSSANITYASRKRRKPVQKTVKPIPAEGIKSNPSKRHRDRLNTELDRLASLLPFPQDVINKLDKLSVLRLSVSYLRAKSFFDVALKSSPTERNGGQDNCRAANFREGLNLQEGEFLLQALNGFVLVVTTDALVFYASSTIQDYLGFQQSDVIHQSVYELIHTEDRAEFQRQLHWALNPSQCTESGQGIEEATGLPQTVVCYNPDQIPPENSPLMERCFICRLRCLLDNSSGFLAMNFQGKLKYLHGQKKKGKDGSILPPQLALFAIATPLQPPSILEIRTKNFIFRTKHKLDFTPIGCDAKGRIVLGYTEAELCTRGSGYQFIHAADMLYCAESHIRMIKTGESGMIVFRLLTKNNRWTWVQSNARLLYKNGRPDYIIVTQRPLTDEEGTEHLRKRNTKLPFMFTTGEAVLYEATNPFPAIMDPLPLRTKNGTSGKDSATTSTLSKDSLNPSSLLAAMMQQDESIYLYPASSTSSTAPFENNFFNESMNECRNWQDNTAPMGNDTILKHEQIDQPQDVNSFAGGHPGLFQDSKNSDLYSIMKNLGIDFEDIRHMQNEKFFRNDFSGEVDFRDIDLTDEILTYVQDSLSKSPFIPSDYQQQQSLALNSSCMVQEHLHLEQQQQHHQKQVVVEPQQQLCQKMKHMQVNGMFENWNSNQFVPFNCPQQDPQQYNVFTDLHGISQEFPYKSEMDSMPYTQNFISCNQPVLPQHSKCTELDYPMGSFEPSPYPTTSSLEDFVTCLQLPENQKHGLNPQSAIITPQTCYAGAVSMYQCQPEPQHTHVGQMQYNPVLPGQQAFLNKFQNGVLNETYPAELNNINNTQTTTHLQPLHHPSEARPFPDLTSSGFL

| Structure (SMILES) | Potency |
| --- | --- |
| C[C@]12CC[C@@H]3c4ccc(OC(=O)N(CCCl)CCCl)cc4CC[C@H]3[C@@H]1CC[C@@H]2O | inactive |
| CC1(C)CN=C(NN=C(/C=C/c2ccc(C(F)(F)F)cc2)/C=C/c2ccc(C(F)(F)F)cc2)NC1 | 1.22 µM (active) |
| CCCCCCCCCBr | inactive |
| c1ccc2cc3c(cc2c1)-c1cccc2cccc-3c12 | 0.12 µM (active) |
| CC(=O)[O-].CC(=O)[O-].O.O.[Cd+2] | inactive |
| CCCCCCCCCCCCCC[P+](CCCCCC)(CCCCCC)CCCCCC (tested in a mixture with another compound) | inactive |
| CCCCCCCCCCCCCCCC[N+](C)(C)C | inactive |
| Cc1cc(C)c(C2=C(OC(=O)CC(C)(C)C)C3(CCCC3)OC2=O)c(C)c1 | inactive |
| Cc1cc(SCc2sc(-c3ccc(C(F)(F)F)c(F)c3)nc2C)ccc1OCC(=O)O | inactive |
| CC[C@H](C)[C@H]1O[C@]2(C=C[C@@H]1C)C[C@@H]1C[C@@H](C/C=C(\C)[C@@H](O[C@H]3C[C@H](OC)[C@@H](O[C@H]4C[C@H](OC)[C@@H](O)[C@H](C)O4)[C@H](C)O3)[C@@H](C)/C=C/C=C3\CO[C@@H]4[C@H](O)C(C)=C[C@@H](C(=O)O1)[C@]34O)O2 | inactive |
| CCOC(=O)CC(=O)CCl | inactive |
| C[C@@H]1CC[C@@]2(OC1)O[C@H]1[C@@H](O)[C@H]3[C@@H]4CC[C@H]5C[C@@H](O[C@@H]6O[C@H](CO)[C@H](O[C@@H]7O[C@H](CO)[C@@H](O)[C@H](O[C@@H]8OC[C@@H](O)[C@H](O)[C@H]8O)[C@H]7O[C@@H]7O[C@H](CO)[C@@H](O)[C@H](O[C@@H]8O[C@H](CO)[C@@H](O)[C@H](O)[C@H]8O)[C@H]7O)[C@H](O)[C@H]6O)[C@H](O)C[C@]5(C)[C@H]4CC[C@]3(C)[C@H]1[C@@H]2C | inactive |
| O=[N+]([O-])c1ccc2ccc3cccc4ccc1c2c34 | inactive |
| O=[N+]([O-])c1cc(C(F)(F)F)c(Cl)c([N+](=O)[O-])c1Cl | inactive |
| CC(C)[C@H](C(=O)OC(C#N)c1cccc(Oc2ccccc2)c1)c1ccc(OC(F)F)cc1 (stereo partly drawn) | inactive |
| Cc1cc(C)cc(OP(=O)(Oc2cc(C)cc(C)c2)Oc2cc(C)cc(C)c2)c1 | 9.84 µM (active) |
| CC(C)CC(C)N (stereo not drawn) | inactive |
| Nc1ccccc1C(=O)OC/C=C/c1ccccc1 | 61.3 µM (active) |
| CC(C)[C@H](C(=O)O[C@H](C#N)c1cccc(Oc2ccccc2)c1)c1ccc(Cl)cc1 | inactive |

| Structure (SMILES) | Potency |
| --- | --- |
| Clc1ccc(C(c2ccccc2Cl)C(Cl)(Cl)Cl)cc1 (stereo not drawn) | inactive |
| CN(C)C(=S)[S-].CN(C)C(=S)[S-].[Cu+2] | inactive |
| CN(C)S(=O)(=O)N(SC(F)(Cl)Cl)c1ccccc1 | inactive |
| O=C1c2ccccc2C(=O)C1C(=O)C(c1ccccc1)c1ccc(Cl)cc1 (stereo not drawn) | inactive |
| C[C@]12Cc3nonc3C[C@@H]1CC[C@@H]1[C@@H]2CC[C@@]2(C)[C@H]1CC[C@]2(C)O | inactive |
| CC1CCC(C(C)C)C(OC(=O)c2ccccc2N)C1 (stereo not drawn) | inactive |
| C=CC(=O)OCCCCOC(=O)C=C | inactive |
| CCC(C)(C)C(=O)OC1=C(c2ccc(Cl)cc2Cl)C(=O)OC12CCCCC2 | inactive |
| N#CSCSC#N | inactive |
| ClC1=C(Cl)[C@]2(Cl)[C@H]3[C@H]([C@H]4C=C[C@H]3C4)[C@@]1(Cl)C2(Cl)Cl | inactive |
| CC1(C)CC/C(=C/c2ccc(Cl)cc2)C1(O)Cn1cncn1 (stereo not drawn) | 8.6 µM (active) |
| O=C(CBr)c1ccc(O)cc1 | inactive |
| CC(C)OC(=O)C(O)(c1ccc(Cl)cc1)c1ccc(Cl)cc1 | inactive |
| FC(Cl)(Cl)Cl | inactive |
| C[C@@H]1O[C@@H](O[C@H]2C[C@@H](O)[C@]3(CO)[C@H]4[C@H](O)C[C@]5(C)[C@@H](C6=CC(=O)OC6)CC[C@]5(O)[C@@H]4CC[C@]3(O)C2)[C@H](O)[C@H](O)[C@H]1O | inactive |
| O=C1NCN(c2ccccc2)C12CCN(CC1COc3ccccc3O1)CC2 (stereo not drawn) | inactive |
| Cc1cc(N=Nc2ccccc2C)ccc1N | 7.7 µM (active) and 4.33 µM (active) |
| Oc1c(Cl)c(Cl)cc(Cl)c1Cl | inactive |
| CCCCCCCCCCCCBr | inactive |

— PubChem BioAssay (Tox21)
